# Measured values published in PubChem BioAssay AID1159580 (chemical genetic matrix, 2015).
# About 2,000 (36%) of roughly 5,500 compounds were called active. Not shown: some 18% with an inconclusive outcome. This is one part of the list. Values without a mark were called inactive. No stated cut-off is given here; in the data, active means normalized growth mostly below about 0.91 (no sharp cut-off); inconclusive means no clear call, values can overlap the other calls; inactive means mostly above about 0.92.
# Test: chemical genetic growth profiling, strain panel (AID 1159580);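 further: tested at 20 µM; growth read once vehicle control cultures reached saturation at 30 °C; 1 = growth at the plate median or of vehicle wells; lower values mean less growth of the strain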
# Conditions: S. cerevisiae deletion strains, growth OD
compound,measurement,setting,value
O=c1c(-c2cc(O)c(O)c(O)c2)coc2cc(O)c(O)c(O)c12,normalized growth,"locus YAL021C, strain ccr4, hits give low values",0.719 (active)
same,normalized growth,"locus YAL026C, strain drs2, hits give low values",0.876 (active)
same,normalized growth,"locus YAL030W, strain snc1, hits give low values",0.999
same,normalized growth,"locus YBL061C, strain skt5, hits give low values",0.94
same,normalized growth,"locus YBR009C, strain hhf1, hits give low values",0.975
same,normalized growth,"locus YBR021W, strain FUR4, hits give low values",1.03
same,normalized growth,"locus YBR023C, strain chs3, hits give low values",0.904 (active)
same,normalized growth,"locus YBR171W, strain sec66, hits give low values",0.991
same,normalized growth,"locus YBR229C, strain ROT2, hits give low values",0.812 (active)
same,normalized growth,"locus YBR231C, strain swc5, hits give low values",0.826 (active)
same,normalized growth,"locus YBR279W, strain paf1, hits give low values",0.97
same,normalized growth,"locus YCL011C, strain gbp2, hits give low values",0.979
same,normalized growth,"locus YCL016C, strain dcc1, hits give low values",0.99
same,normalized growth,"locus YCL029C, strain bik1, hits give low values",0.751 (active)
same,normalized growth,"locus YCL061C, strain MRC1, hits give low values",0.97
same,normalized growth,"locus YCL069W, strain vba3, hits give low values",0.996
same,normalized growth,"locus YCR088W, strain abp1, hits give low values",1.03
same,normalized growth,"locus YDL005C, strain med2, hits give low values",1.02
same,normalized growth,"locus YDL035C, strain GPR1, hits give low values",0.787 (active)
same,normalized growth,"locus YDL040C, strain nat1, hits give low values",1.02
same,normalized growth,"locus YDL074C, strain BRE1, hits give low values",0.698 (active)
same,normalized growth,"locus YDL101C, strain DUN1, hits give low values",0.462 (active)
same,normalized growth,"locus YDL134C, strain PPH21, hits give low values",0.777 (active)
same,normalized growth,"locus YDL185W, strain tfp1, hits give low values",0.944
same,normalized growth,"locus YDL192W, strain arf1, hits give low values",0.927
same,normalized growth,"locus YDR001C, strain nth1, hits give low values",1.01
same,normalized growth,"locus YDR069C, strain doa4, hits give low values",0.746 (active)
same,normalized growth,"locus YDR101C, strain arx1, hits give low values",0.918
same,normalized growth,"locus YDR137W, strain rgp1, hits give low values",0.716 (active)
same,normalized growth,"locus YDR159W, strain sac3, hits give low values",0.981
same,normalized growth,"locus YDR162C, strain NBP2, hits give low values",0.632 (active)
same,normalized growth,"locus YDR195W, strain ref2",0.993
same,normalized growth,"locus YDR297W, strain sur2, hits give low values",0.987
same,normalized growth,"locus YDR318W, strain mcm21, hits give low values",0.986
same,normalized growth,"locus YDR334W, strain swr1, hits give low values",0.879 (active)
same,normalized growth,"locus YDR335W, strain msn5, hits give low values",0.885 (active)
same,normalized growth,"locus YDR388W, hits give low values",0.983
same,normalized growth,"locus YDR392W, strain spt3, hits give low values",0.899
same,normalized growth,"locus YDR502C, strain sam2, hits give low values",0.931
same,normalized growth,"locus YEL003W, strain gim4, hits give low values",0.958
same,normalized growth,"locus YEL037C, strain rad23, hits give low values",0.937
same,normalized growth,"locus YEL061C, strain CIN8 (second series), hits give low values",1
same,normalized growth,"locus YEL061C, strain CIN8, hits give low values",0.878 (active)
same,normalized growth,"locus YER015W, strain faa2, hits give low values",0.919 (active)
same,normalized growth,"locus YER016W, strain bim1, hits give low values",1
same,normalized growth,"locus YER110C, hits give low values",1
same,normalized growth,"locus YER111C, strain swi4, hits give low values",0.731 (active)
same,normalized growth,"locus YER155C, strain BEM2 (second series), hits give low values",0.935
same,normalized growth,"locus YER155C, strain BEM2, hits give low values",0.991
same,normalized growth,"locus YER167W, strain BCK2, hits give low values",0.972
same,normalized growth,"locus YFR010W, strain ubp6, hits give low values",0.915
same,normalized growth,"locus YGL078C, strain dbp3, hits give low values",0.991
same,normalized growth,"locus YGL086W, strain mad1, hits give low values",0.923 (active)
same,normalized growth,"locus YGL167C, strain pmr1, hits give low values",1
same,normalized growth,"locus YGL173C, strain kem1, hits give low values",0.872 (active)
same,normalized growth,"locus YGL227W, strain vid30, hits give low values",1.05
same,normalized growth,"locus YGL240W, strain doc1, hits give low values",1.04
same,normalized growth,"locus YGL248W, strain PDE1, hits give low values",0.851 (active)
same,normalized growth,"locus YGL253W, strain hxk2, hits give low values",0.878 (active)
same,normalized growth,"locus YGR078C, strain PAC10, hits give low values",0.817 (active)
same,normalized growth,"locus YGR135W, strain pre9, hits give low values",0.917
same,normalized growth,"locus YGR229C, strain SMI1, hits give low values",0.328 (active)
same,normalized growth,"locus YGR252W, strain gcn5, hits give low values",0.853
same,normalized growth,"locus YHR013C, strain ard1, hits give low values",0.88
same,normalized growth,"locus YHR027C, strain rpn1, hits give low values",0.893 (active)
same,normalized growth,"locus YHR030C, strain SLT2, hits give low values",0.952
same,normalized growth,"locus YHR079C, strain IRE1 (second series), hits give low values",0.922 (active)
same,normalized growth,"locus YHR094C, strain hxt1, hits give low values",1.01
same,normalized growth,"locus YHR129C, strain ARP1, hits give low values",0.869 (active)
same,normalized growth,"locus YHR142W, strain chs7, hits give low values",0.808 (active)
same,normalized growth,"locus YHR200W, strain rpn10, hits give low values",0.957
same,normalized growth,"locus YIL066C, strain RNR3, hits give low values",0.774 (active)
same,normalized growth,"locus YIL073C, strain SPO22, hits give low values",0.686
same,normalized growth,"locus YIL125W, strain kgd1, hits give low values",1
same,normalized growth,"locus YIR030C, strain dcg1, hits give low values",1
same,normalized growth,"locus YJL092W, strain hpr5, hits give low values",1.01
same,normalized growth,"locus YJL095W, strain BCK1 (second series), hits give low values",0.986
same,normalized growth,"locus YJL095W, strain BCK1, hits give low values",0.331 (active)
same,normalized growth,"locus YJL115W, strain asf1, hits give low values",1.01
same,normalized growth,"locus YJL129C, strain trk1, hits give low values",1.03
same,normalized growth,"locus YJL134W, strain LCB3, hits give low values",0.943
same,normalized growth,"locus YJL154C, strain vps35, hits give low values",1.01
same,normalized growth,"locus YJL164C, strain tpk1, hits give low values",0.949
same,normalized growth,"locus YJL166W, strain qcr8, hits give low values",0.921
same,normalized growth,"locus YJL168C, strain set2, hits give low values",0.982
same,normalized growth,"locus YJL187C, strain SWE1 (second series), hits give low values",0.282 (active)
